Reference: PubChem BioAssay

Tests used:
[1] = test system: Botulinum neurotoxin type F light chain protease (Clostridium botulinum); experiment: Botulinum neurotoxin type F light chain protease inhibition, multiplex microsphere flow cytometry, validation set (AID 588459); details: multiplex microsphere protease substrate cleavage assay, at 10 µM, stronger effect = higher value
[2] = target: Botulinum neurotoxin type A (Clostridium botulinum) (UniProt P0DPI0); experiment: BoNT/A light chain protease inhibitors, biochemical, multiplex microsphere flow cytometry, validation set (AID 588460); details: at 10 µM, stronger effect = higher value
Sequence of Botulinum neurotoxin type A (Clostridium botulinum) (P0DPI0 whole entry, looked up): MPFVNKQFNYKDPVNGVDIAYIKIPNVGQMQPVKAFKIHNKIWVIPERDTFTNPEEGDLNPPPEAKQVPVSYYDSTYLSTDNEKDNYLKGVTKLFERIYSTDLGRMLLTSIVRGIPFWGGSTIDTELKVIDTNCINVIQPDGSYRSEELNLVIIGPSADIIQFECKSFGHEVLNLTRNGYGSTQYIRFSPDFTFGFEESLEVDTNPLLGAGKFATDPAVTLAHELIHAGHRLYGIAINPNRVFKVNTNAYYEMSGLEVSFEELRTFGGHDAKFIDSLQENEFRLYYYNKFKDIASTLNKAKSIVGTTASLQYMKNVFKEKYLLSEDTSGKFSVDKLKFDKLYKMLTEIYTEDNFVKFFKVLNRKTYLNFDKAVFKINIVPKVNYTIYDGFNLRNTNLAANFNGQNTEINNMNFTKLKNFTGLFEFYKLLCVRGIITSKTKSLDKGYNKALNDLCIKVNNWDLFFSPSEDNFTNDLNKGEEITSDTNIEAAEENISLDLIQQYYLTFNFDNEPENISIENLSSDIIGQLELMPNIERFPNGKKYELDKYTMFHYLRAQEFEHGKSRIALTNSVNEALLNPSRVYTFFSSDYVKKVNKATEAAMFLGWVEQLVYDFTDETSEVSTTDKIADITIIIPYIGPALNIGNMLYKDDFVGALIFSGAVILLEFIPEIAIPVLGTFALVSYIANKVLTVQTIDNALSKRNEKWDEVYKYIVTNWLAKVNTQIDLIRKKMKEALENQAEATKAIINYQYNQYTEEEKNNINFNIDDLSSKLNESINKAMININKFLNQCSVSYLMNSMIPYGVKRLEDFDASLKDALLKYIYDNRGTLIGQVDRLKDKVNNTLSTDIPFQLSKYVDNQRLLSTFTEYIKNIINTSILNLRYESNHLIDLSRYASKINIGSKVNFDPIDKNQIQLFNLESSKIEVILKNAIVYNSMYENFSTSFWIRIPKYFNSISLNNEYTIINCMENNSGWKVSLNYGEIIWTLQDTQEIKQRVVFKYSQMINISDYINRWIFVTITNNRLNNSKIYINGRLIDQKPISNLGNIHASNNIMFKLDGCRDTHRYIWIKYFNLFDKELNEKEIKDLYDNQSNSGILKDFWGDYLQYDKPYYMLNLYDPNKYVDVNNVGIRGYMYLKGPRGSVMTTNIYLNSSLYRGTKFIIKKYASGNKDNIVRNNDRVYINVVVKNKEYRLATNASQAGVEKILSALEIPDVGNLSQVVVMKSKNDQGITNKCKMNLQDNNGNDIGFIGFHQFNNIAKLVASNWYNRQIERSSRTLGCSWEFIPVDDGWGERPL

[3] = target: Lethal factor (Bacillus anthracis) (UniProt P15917); experiment: Lethal factor protease inhibitors, Bacillus anthracis, multiplex microsphere cleavage assay, validation set (AID 588461); details: flow cytometry, at 10 µM, stronger effect = higher value
Sequence of Lethal factor (Bacillus anthracis) (P15917 whole entry, looked up): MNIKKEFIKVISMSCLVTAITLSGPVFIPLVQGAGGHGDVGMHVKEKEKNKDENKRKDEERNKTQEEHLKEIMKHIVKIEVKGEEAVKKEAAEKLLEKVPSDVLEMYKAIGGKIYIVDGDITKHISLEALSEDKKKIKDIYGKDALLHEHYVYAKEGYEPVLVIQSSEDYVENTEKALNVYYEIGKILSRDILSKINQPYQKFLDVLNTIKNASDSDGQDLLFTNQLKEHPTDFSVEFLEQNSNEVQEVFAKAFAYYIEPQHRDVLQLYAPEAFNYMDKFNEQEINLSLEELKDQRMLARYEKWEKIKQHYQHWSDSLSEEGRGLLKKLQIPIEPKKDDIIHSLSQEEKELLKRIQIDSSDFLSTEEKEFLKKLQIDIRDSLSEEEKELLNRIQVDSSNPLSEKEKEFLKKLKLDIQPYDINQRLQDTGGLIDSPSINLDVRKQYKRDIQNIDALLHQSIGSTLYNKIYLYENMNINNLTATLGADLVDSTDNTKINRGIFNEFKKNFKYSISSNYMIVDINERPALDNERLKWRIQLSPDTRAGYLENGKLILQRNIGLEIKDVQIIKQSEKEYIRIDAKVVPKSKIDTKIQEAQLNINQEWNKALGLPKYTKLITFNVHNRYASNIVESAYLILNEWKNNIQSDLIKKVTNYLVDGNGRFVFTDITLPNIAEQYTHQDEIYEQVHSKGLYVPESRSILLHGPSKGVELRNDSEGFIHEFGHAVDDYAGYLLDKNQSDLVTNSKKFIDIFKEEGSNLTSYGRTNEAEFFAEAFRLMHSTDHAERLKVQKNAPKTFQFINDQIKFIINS

Measured: inhibition

CCOc1ccc(CC2CCC(=O)NC2=O)cc1 (stereo not drawn)
inactive: [1] -3% | [2] -0.5% | [3] -1.5%

COc1ccc2c(c1OC)C(=O)NC(C)=C(C(=O)OC(C)(C)C)C2O (stereo not drawn)
inactive: [1] 4.3% | [2] -0.4% | [3] -5.3%

COc1cccc2c(O)cc(=O)n(C)c12
inactive: [1] -7.7% | [2] -0.5% | [3] -8.1%

Cc1oc(/C=N/NC(=O)CC2(C)OCCO2)cc1Br
inactive: [1] 3.9% | [2] 0.6% | [3] 3.2%

N=C(N)c1ccc(OCCCCCOc2ccc(C(=N)N)cc2)cc1
inactive: [1] 0.7% | [2] -1.6% | [3] -2.7%

CS(=O)(=O)Oc1ccc2c(c1)O/C(=C\C=C\c1ccccc1)C2=O
inactive: [1] 26.9% | [2] 28.3% | [3] 25%

CCOC(=O)c1oc2cc(OCC(N)=O)ccc2c(=O)c1-c1ccc(OC)c(OC)c1
inactive: [1] -3.1% | [2] 1.1% | [3] 1.9%

CSCC[C@H](NC(=O)NC1CCCC1)C(=O)O
inactive: [1] 0.9% | [2] 0.2% | [3] -0.2%

Cn1cc(CN2CCC(C(=O)N3CCCCC3)CC2)c(-c2ccccc2F)n1
inactive: [1] 4% | [2] 0.2% | [3] 4.5%

COc1ccc(C(=O)Nc2cccc3cccnc23)cc1OC
inactive: [1] -2.2% | [2] -2.2% | [3] -4.6%

COc1ccc(CCNc2ncnc3c2[nH]c2cc(OC)c(OC)cc23)cc1OC
inactive: [1] -0.5% | [2] -0.5% | [3] -0.7%
